HepG2 viability – qHTS for Inhibitors of TGF-b: Cytotox Counterscreen; HepG2 CAGA-GFP viability, ATP luminescence, 18 h; Potency, µM (series often up to 46.1 µM), usual class: cytotoxic; hit rate 0.76% among 410,000; AID 588856, 2011
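HepG2 CAGA-GFP cells (1000/well, DMEM with 1% FBS) received compound, then TGF-beta at 500 pg/mL final, and were incubated 18 hours at 37 degrees C. Viability was read by CellTiter-Glo luminescence. Media-only wells were set as complete cell-killing and DMSO as no toxicity.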
TDP1 cell noCPT – qHTS for Inhibitors of human tyrosyl-DNA phosphodiesterase 1 (TDP1): qHTS in cells in absence of CPT. DT40 Tdp1-/- hTDP1 cells, no CPT, ATP luminescence, 48 h. Potency, µM (doses to about 46.2 µM), hits mostly inhibitors. hit rate 15% among 420,000. AID 686978, 2013; note: nearly all actives have a fitted effect of over 55% in size
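Chicken DT40 Tdp1-/- cells stably complemented with human TDP1 were seeded at 400 cells/well with DMSO in place of 20 nM camptothecin. After compound pinning, cells grew at least 48 hr at 37 °C; viability read by CellTiter-Glo luminescence.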
TGFb inhibitor – qHTS for Inhibitors of TGF-b | HepG2 CAGA-GFP TGF-b/SMAD3 reporter, GFP fluorescence, 18 h; TGF-beta stimulated, 500 pg/mL final | Potency, µM (highest dose often 46.1 µM), most hits filed as inhibitors | hit rate 1.2% among 410,000 | AID 588855, 2011; note: nearly all actives have a fitted effect of over 65% in size
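Inhibition of TGF-beta-driven CAGA-GFP reporter expression in HEPG2 cells is measured by cellular GFP fluorescence after 18 h stimulation with 500 pg/mL recombinant TGF-beta in 1% FBS medium at 37 degrees C.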
HT1080-NT tox – qHTS for induction of synthetic lethality in tumor cells producing 2HG: qHTS for the HT-1080-NT fibrosarcoma cell line. HT-1080-NT fibrosarcoma viability, CellTiter-Glo ATP luminescence, 48 h. Potency, µM (top dose mostly 46.1 µM), hits mostly cytotoxic. hit rate 1.6% among 360,000;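 note: NT is the 2HG producing partner of a matched IDH1 knockdown line; nearly all actives have a fitted effect of over 55% in size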
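Viability by CellTiter-Glo luminescence after 48 h compound exposure at 37C of HT-1080-NT cells (750/well, RPMI, 5% FBS). % activity scaled between DMSO wells and medium-only wells, then curve-fitted and categorized by curve class.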
DT40 TDP1 CPT – qHTS for Inhibitors of human tyrosyl-DNA phosphodiesterase 1 (TDP1): qHTS in cells in presence of CPT; chicken DT40 Tdp1-/-;hTDP1 cells + 20 nM CPT, ATP luminescence, 48 h; Potency, µM (titrated, usually from 46.2 µM), hits mostly inhibitors; hit rate 12% among 420,000; AID 686979, 2013; note: nearly all actives have a fitted effect of over 55% in size
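Chicken DT40 Tdp1-/- cells stably complemented with human TDP1 were seeded at 400 cells/well in medium containing 20 nM camptothecin, exposed to pin-transferred compounds, and grown at 37 °C for at least 48 hr. Viability was read as ATP luminescence.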
HT1080 IDH1KD tx – qHTS for induction of synthetic lethality in tumor cells producing 2HG: qHTS for the HT-1080-IDH1KD cell line. hit rate 2% among 360,000. HT-1080 IDH1 knockdown viability, ATP luminescence, 48 h. Potency, µM (series often up to 46.1 µM), hits mostly cytotoxic. AID 686971, 2013
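Using the IDH1-knockdown HT-1080 line run in the same batch and compound series as the NT line, viability after 48 h at 37 °C was determined by CellTiter-Glo luminescence and expressed as % activity.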
Of the large screens only hits and unclear results are named; the others gave an inactive call. An excerpt weighted towards active compounds, which were near 17% of everything screened. Calls come from the whole dose curve; as a rule, active = well fitted curve in the direction sought with a large enough effect; inconclusive = small, poorly fitted or top-dose-only effect, or another doubt; inactive = no such curve, though single readings can be large; an effect the other way counts as inactive or inconclusive.

CCOC(=O)Cc1cc(-c2ccc(OC)cc2)nc2ccc3ccccc3c12	TDP1 cell noCPT inconclusive, DT40 TDP1 CPT 18µM
Nc1nnc(-c2ccncc2)s1	none
COc1ccccc1N=c1oc2cc(O)ccc2cc1C(N)=O	HepG2 viability 10µM, TDP1 cell noCPT inconclusive, HT1080-NT tox 23.1µM, DT40 TDP1 CPT inconclusive, HT1080 IDH1KD tx inconclusive
CCOc1ccc2nc(CN3CCN(Cc4ccccc4OCC)C(CCO)C3)ccc2c1 (stereo not drawn)	TDP1 cell noCPT 26µM, DT40 TDP1 CPT 23µM, HT1080 IDH1KD tx inconclusive
Cc1cc(C)cc(NC(=O)c2cc(S(=O)(=O)N3CCCC3)ccc2F)c1	TDP1 cell noCPT 21µM, DT40 TDP1 CPT inconclusive (no result: HT1080-NT tox, HT1080 IDH1KD tx)
Cc1cc(C)c(S(=O)(=O)N2CCN(S(=O)(=O)N3CCOCC3)CC2)c(C)c1	none
CC(=O)N1c2ccc(S(=O)(=O)NCCC(=O)NCc3ccc(N(C)C)cc3)cc2CC1C (stereo not drawn)	TDP1 cell noCPT inconclusive, DT40 TDP1 CPT inconclusive
CN1CCN(C(=O)CCCN2C(=O)/C(=C/c3ccccc3)SC2=S)CC1	TDP1 cell noCPT 16µM, TGFb inhibitor inconclusive, HT1080-NT tox inconclusive, DT40 TDP1 CPT 18µM, HT1080 IDH1KD tx inconclusive
O=C(/C=C/c1c(Cl)cccc1Cl)NCc1ccco1	TDP1 cell noCPT 5.8µM, HT1080-NT tox inconclusive, DT40 TDP1 CPT inconclusive
CCc1ccccc1N(C)C(=O)c1nn(C)c2c1CSc1ccccc1-2	TDP1 cell noCPT 23µM, DT40 TDP1 CPT inconclusive (no result: HT1080-NT tox, HT1080 IDH1KD tx)
Cc1cccc(CN2C(=O)CSc3ccc(C(=O)NC4CC4)cc32)c1	TDP1 cell noCPT inconclusive, DT40 TDP1 CPT 0.73µM
CC1(C)CC2CC(C)(CN2S(=O)(=O)c2cccc(C(=O)O)c2)C1 (stereo not drawn)	none
Cc1ccc(S(=O)(=O)N(C(=O)c2ccco2)c2cc3sc(=O)oc3c3ccccc23)cc1	TDP1 cell noCPT 2.6µM, TGFb inhibitor inconclusive, HT1080-NT tox inconclusive, DT40 TDP1 CPT 5.2µM, HT1080 IDH1KD tx inconclusive
Cc1cccc(NC(=S)NCCC(c2ccccc2)c2ccccc2)c1	TDP1 cell noCPT 16µM, TGFb inhibitor 11µM, DT40 TDP1 CPT inconclusive
CC(=O)Nc1cccc(OCC(O)Cn2c(C)nc3ccccc32)c1 (stereo not drawn)	TDP1 cell noCPT 16.4µM, DT40 TDP1 CPT inconclusive
O=C(c1cccc(F)c1)N1CCC2(CC1)CN(c1ncccn1)C2	DT40 TDP1 CPT inconclusive (no result: HepG2 viability, TGFb inhibitor, HT1080-NT tox, HT1080 IDH1KD tx)
c1ccc(CNc2ncnc3sccc23)cc1	TDP1 cell noCPT 7.31µM, HT1080-NT tox inconclusive, DT40 TDP1 CPT 8.2µM, HT1080 IDH1KD tx inconclusive
CCc1ccc(CNC(=O)CCc2cn(C)c3ccccc23)cc1	DT40 TDP1 CPT inconclusive
Cc1cccc2cc(CN(Cc3cccnc3)C(=O)c3ccccc3F)c(Cl)nc12	TDP1 cell noCPT inconclusive, DT40 TDP1 CPT inconclusive
Cc1ccccc1NC(=S)NCc1ccccc1	TDP1 cell noCPT 23µM, DT40 TDP1 CPT 29µM
Nn1c(SCc2ccccc2)nc2ccccc21	none
COC/C=C/C1=CC2=CC(=O)C(C)(OC(=O)c3cnc4ccccc4n3)C(=O)C2=CN1CCOC (stereo not drawn)	TDP1 cell noCPT inconclusive, TGFb inhibitor inconclusive, DT40 TDP1 CPT inconclusive
Cc1ccc(C)c(N2CCN(S(=O)(=O)c3cc(C(=O)Nc4ccc(Oc5ccccc5)cc4)ccc3F)CC2)c1	TDP1 cell noCPT inconclusive, DT40 TDP1 CPT inconclusive (no result: HT1080-NT tox, HT1080 IDH1KD tx)
COC(=O)[C@H](CO)NS(=O)(=O)c1ccc(C)cc1	none
CCOC(=O)C1=C(CSc2nc3c(cc2C#N)CN(C)CC3)OC(N)=C(C#N)C1c1ccc(Cl)cc1 (stereo not drawn)	TDP1 cell noCPT inconclusive, DT40 TDP1 CPT inconclusive
CC(C)N(CCCNC(=O)Cn1c(=O)c2cccn2c2ccccc21)Cc1ccccc1	DT40 TDP1 CPT 18µM
CC(C)(CO)CNC(=O)CCc1nnc(-c2ccc(-c3ccccc3)cc2)o1	TDP1 cell noCPT 21µM, DT40 TDP1 CPT inconclusive
COc1ccc(C(=O)C[n+]2cccc(Br)c2)cc1	none
COCCCNC(=O)CSc1nc2c(sc3ccccc32)c(=O)n1CCc1ccccc1	none (no result: HT1080-NT tox, HT1080 IDH1KD tx)
CC1CCN(S(=O)(=O)c2ccc3nc(N4CCN(c5ccc(F)cc5)CC4)ccc3c2)CC1	none (no result: HT1080-NT tox, HT1080 IDH1KD tx)
O=C1CCC(=O)N1c1ccc(NCCc2cccc(F)c2)c([N+](=O)[O-])c1	none
CC(Nc1ccc(Br)cc1)C(=O)N/N=C/c1ccccc1OCc1ccccc1 (stereo not drawn)	TDP1 cell noCPT inconclusive, DT40 TDP1 CPT inconclusive
Cc1ccc(CSCC(=O)N(C)CC(=O)Nc2c(Cl)cccc2Cl)cc1	TDP1 cell noCPT inconclusive, DT40 TDP1 CPT 18µM
O=C(NCc1ccccc1Cl)c1ccc2c(c1)N(Cc1ccccc1)C(=O)CS2	TDP1 cell noCPT inconclusive, TGFb inhibitor inconclusive, DT40 TDP1 CPT 23µM (no result: HT1080-NT tox, HT1080 IDH1KD tx)
O=S(=O)(c1ccccc1)[C@@]1(c2ccc(Br)cc2)C[C@@H]2ON=C(c3ccccc3)[C@@H]2C1	TDP1 cell noCPT 12µM, DT40 TDP1 CPT inconclusive
COC1=CC(=O)C(C2CC(=O)c3c(O)cc(O)cc3O2)=CC1=O (stereo not drawn)	TDP1 cell noCPT 2.6µM, DT40 TDP1 CPT 3.7µM
O=C(Nc1nncs1)c1ccc(F)c(S(=O)(=O)N2CCCCC2)c1	none

Source: PubChem
